# Laboratory results as given in PubChem BioAssay AID1022 (Emory University Molecular Libraries Screening Center, 2008).
# Where “and” joins values, the source holds several entries; their conditions need not be identical. Equal values may be shown once. The whole screen tested about 220,000 compounds, of which about 3,300 (1.5%) were called active.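 How the source made its calls: active means compounds that cut the protein-peptide binding signal by more than 50% relative to plate controls in a single-dose test; inactive means the rest.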 Shown is part of a subset that was picked to be rich in actives. A structure can be active in one record and inactive in another.
# Target: Induced myeloid leukemia cell differentiation protein Mcl-1 (Homo sapiens) (UniProt Q07820)
# Sequence (Q07820 whole entry, looked up): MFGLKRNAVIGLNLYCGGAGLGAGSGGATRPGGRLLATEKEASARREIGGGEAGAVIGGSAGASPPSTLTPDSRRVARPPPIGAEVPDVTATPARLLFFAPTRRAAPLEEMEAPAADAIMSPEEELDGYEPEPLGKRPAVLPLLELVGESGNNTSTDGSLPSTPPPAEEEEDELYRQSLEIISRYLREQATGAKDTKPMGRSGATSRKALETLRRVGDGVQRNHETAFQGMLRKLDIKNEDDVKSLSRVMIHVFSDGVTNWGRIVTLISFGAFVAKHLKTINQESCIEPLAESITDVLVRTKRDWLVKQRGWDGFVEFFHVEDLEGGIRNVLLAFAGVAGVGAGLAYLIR
# Test: disruptors of Mcl-1 and Noxa BH3 peptide – biochemical, TR-FRET, 1536-well, primary screen (AID 1022);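 further: His-tagged Mcl-1 with rhodamine Noxa BH3 peptide and terbium anti-His antibody; 0% = Mcl-1 plus Noxa peptide wells and 100% = peptide-only wells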
# Conditions: TR-FRET Mcl-1/Noxa peptide binding, 2 h; at 21.7 µM; stronger effect = higher value
row,Structure (SMILES),inhibition
1,S=c1[nH]nc(-c2cccnc2)n1/N=C/C(Cl)=C\c1ccccc1,32.3% (inactive)
2,COc1ccc(COCC(O)CN2CCC(C(N)=O)CC2)cc1 (configuration not stated),4.43% (inactive)
3,N#CC1=C(N)Oc2c(ccc3cccnc23)C1c1ccncc1 (configuration not stated),-11.2% (inactive)
4,COc1ccc(OC)c(C(c2nnnn2C(C)(C)C)N2CCc3ccccc3C2)c1 (configuration not stated),23.3% (inactive)
5,Oc1c(C(c2ccccn2)N2CCOCC2)ccc2cccnc12 (configuration not stated),5.37% (inactive)
6,COc1cc(OC)c(-n2c(C)cc(C=O)c2C)cc1Cl,13.7% (inactive)
7,Cc1ccc(N2C(=O)CC(Nc3cccc4ccccc34)C2=O)cc1 (configuration not stated),-23% (inactive)
8,O=C(Nc1ccccc1)c1nnsc1S(=O)(=O)c1ccc(Cl)cc1,68.7% (active)
9,CCc1nnc(NC(=O)c2sc3nc(C)cc(COC)c3c2N)s1,22.4% (inactive)
10,COc1ccc(NC(=S)Nc2ccccc2Cl)cn1,16.9% (inactive)
11,O=c1cc(CO)oc(C(Nc2cccc([N+](=O)[O-])c2)c2ccccn2)c1O (configuration not stated),70.7% (active)
12,CC(NC(=O)COC(=O)c1ccc(Cl)cc1O)c1ccc(F)cc1 (configuration not stated),0.03% (inactive)
13,CCN(CC)N=Nc1cccc(NC(C)=O)c1,52.4% (active)
14,COc1ccc(CC(=O)NCC(=O)N/N=C/c2cc(Br)ccc2OC)cc1,0.9% (inactive)
15,COc1ccc(Cl)cc1C(=O)Nc1ccc(N(C)C(C)=O)cc1,15.3% (inactive)
16,Cc1nc(C(=O)N2CCCC(C(=O)c3ccc(Cl)cc3)C2)cs1 (configuration not stated),-4.61% (inactive)
17,O=C(Cn1cnc2c(cnn2-c2ccccc2)c1=O)NCc1ccccc1,6.36% (inactive)
18,COc1ccc2c(CN3CCN(S(=O)(=O)c4cccs4)CC3)cc(=O)oc2c1,-3.37% (inactive)
19,CCCCN1C(=O)/C(=C/C=C2/C=Cc3ccccc3N2CC)SC1=S,25.9% (inactive)
20,O=C(N/N=C/c1ccc([N+](=O)[O-])o1)c1cccc(S(=O)(=O)N2CCOCC2)c1,5.84% (inactive)
21,CCCCN(CC)CCCNC(=O)c1ccc(CSc2nc3ccncc3[nH]2)cc1,63% (active)
22,CC(NC(=S)Nc1ccccc1)C(c1cccs1)N1CCOCC1 (configuration not stated),-2.6% (inactive)
23,Cc1ccc(NS(=O)(=O)c2ccc(C)c(NC(=O)COc3ccc4ccccc4c3)c2)c(C)c1,-15.7% (inactive)

row,Structure (SMILES),inhibition
1,COc1cc(C=O)ccc1Oc1nnnn1-c1ccccc1,-17.8% (inactive)
2,CN(C(=O)CCn1c(=S)oc2ccccc21)C1CCCCC1,-15.3% (inactive)
3,COc1ccc(OCC(=O)Nc2ccc(N3CCC(C)CC3)cc2)cc1,5.22% (inactive)
4,Cc1nc(-c2ccc(Cl)cc2)sc1C(=O)CBr,61% (active)
5,O=C(CNC(=O)COc1ccccc1)NCCc1ccccn1,23.7% (inactive)
6,CC(C)NC(=O)NNc1c(Cl)cncc1Cl,3.37% (inactive)
7,O=C(O)/C=C/C(=O)NNc1ccc([N+](=O)[O-])cc1,54.4% (active)
8,C/C=C(\C)C(=O)N1CC2(CC(c3cccc(NC(=O)CCCCC)c3)=NO2)C[C@@H]1C(N)=O (some centres not stated),-15.7% (inactive)
9,C=C(C)CNC(=S)Nc1ccc(S(=O)(=O)Nc2cnc3ccccc3n2)cc1,6.78% (inactive)
10,Cc1ccc(-c2nc(C)sc2CC(=O)O)cc1,6.4% (inactive)
11,CCCc1nc2c(c(=O)c3ccccc3n2C)c(=O)n1-c1cc(C)cc(C)c1,5.11% (inactive)
12,O=C(Cc1cccs1)Nc1nnc(C2CC2)s1,-2.68% (inactive)
13,COc1ccccc1C1=Nc2cccc3cccc(c23)N1,75.8% (active)
14,O=C(Nc1nnc(SCc2ccccc2)s1)c1ccco1,-9.36% (inactive)
15,O=C(Nc1ccc(Cl)cc1)c1ccsn1,11.5% (inactive)
16,Cc1cc(C)c2c3c(sc2n1)C(c1ccccc1)C(C#N)=C(N)O3 (configuration not stated),-16.3% (inactive)
17,CCN1CCN(c2nc(Nc3cccc(F)c3)nc(N)c2[N+](=O)[O-])CC1,56.7% (active)
18,CC(=O)Nc1ccc(NC(=S)NC(=O)/C=C/c2ccccc2)cc1,3.86% (inactive)
19,CCc1nnc(NC(=O)c2cccc(S(=O)(=O)N(C)c3ccc(OC)cc3)c2)s1,10.9% (inactive)
20,Nc1ccc(N=Nc2ccccc2Cl)c(N)n1,10.8% (inactive)
21,O=C(O)Cc1sc(-c2ccc(C(=O)O)cc2)nc1-c1ccccc1,15.3% (inactive)
22,N#C/C(=C\N1CCOCC1)S(=O)(=O)c1ccc(Cl)cc1,-9.31% (inactive)
23,O=C1CCCC(O)=C1N=Nc1ccc(S(=O)(=O)N2CCOCC2)cc1,23.9% (inactive)

row,Structure (SMILES),inhibition
1,S=c1[nH]nc(-c2ccco2)n1/N=C/c1ccccc1,32.5% (inactive)
2,Cc1c(NC(=O)C(=O)N/N=C/c2cccs2)c(=O)n(-c2ccccc2)n1C,-17.4% (inactive)
3,C=CCNC(=O)CSc1nc2scc(-c3ccco3)c2c(=O)n1CC=C,8.55% (inactive)
4,Cc1ccc(N=C2NC(=O)/C(=C/C=C/c3ccco3)S2)cc1C,107% (active)
5,COc1cc(/C=N/Nc2nn3cnnc3c3ccccc23)cc(OC)c1OC,52.5% (active)
6,Nc1ccccc1Sc1ccc(C(F)(F)F)cc1[N+](=O)[O-],-1.26% (inactive)
7,O=C(O)CC1(CC(=O)Nc2cccc(C(F)(F)F)c2)CCCC1,-33.1% (inactive)
8,Cc1ccc(C(=O)Nc2cccc3ncccc23)cc1[N+](=O)[O-],10.6% (inactive)
9,CCN1C(=O)/C(=C2/Sc3ccccc3N2CCCS(=O)(=O)O)SC1=S,23% (inactive) and 61.3% (active)
10,O=C(Nc1ccc(F)cc1)N1CCN(c2ccc(F)cc2)CC1,-20.8% (inactive)
11,N#Cc1ccccc1CN1C(=O)S/C(=C/c2cccn2-c2cccc(C(=O)O)c2)C1=O,66.4% (active)
12,CCNc1nc(-c2cc3ccccc3o2)cs1,37.2% (inactive)
13,Cc1c(NC(=O)c2cc(-c3ccc(Cl)s3)nc3ccccc23)c(=O)n(-c2ccccc2)n1C,-5.37% (inactive)
14,Cc1cc(OCCCN2CCN(Cc3ccccc3)CC2)ccc1[N+](=O)[O-],27.1% (inactive)
15,O=C(c1ccc(F)cc1)C1CCN(Cc2cn[nH]c2-c2ccccc2)CC1,-14.2% (inactive)
16,Cc1c(NC(=O)/C=C/C(=O)O)cccc1[N+](=O)[O-],-3.3% (inactive)
17,Cc1ccc(NC(=O)/C(=C/c2ccc([N+](=O)[O-])cc2)NC(=O)c2ccccc2)cc1,3.04% (inactive)
18,CN=c1scc(-c2cc(OC)ccc2OC)n1/N=C/c1c(C)[nH]c2ccccc12,56.7% (active)
19,COc1ccc(NC(=O)COc2ccc(C(=O)OCC(=O)N(C)C3CCS(=O)(=O)C3)cc2OC)cc1 (configuration not stated),-10.9% (inactive)
20,COc1cccc(C(=O)n2ccc(-c3cccs3)n2)c1,1.68% (inactive)
21,Cc1ccc(NC(=O)COC(=O)CCc2nc3ccccc3n2-c2ccccc2)c(C)c1,4.37% (inactive)
22,CC(C)(C)c1ccc(NC(=O)COC(=O)CCc2nc3ccccc3c(=O)[nH]2)cc1,0.96% (inactive)
23,Cc1nn(Cc2ccc(Cl)cc2)c(Cl)c1/C=N/NC(=O)CNc1ccccc1F,5.98% (inactive)

row,Structure (SMILES),inhibition
1,COc1cc(/C=N/NC(=O)c2cc(C)n(-c3ccc(F)cc3)c2C)cc(OC)c1O,47.1% (inactive)
2,COc1ccc(S(=O)(=O)N(CC(=O)N/N=C/c2ccccc2C(=O)O)c2ccccc2OC)cc1,12.8% (inactive)
3,CC(C)(C)c1ccc(/C=C2\Oc3c(ccc(O)c3CN3CCN(CCO)CC3)C2=O)cc1,23.9% (inactive)
4,Nc1nnnn1CC(=O)N/N=C/c1ccc(-c2cccc(Cl)c2)o1,39.1% (inactive)
5,CN(C)C(=S)Nc1ccc(Br)cc1Cl,-1.61% (inactive)
6,Fc1cc(F)c2nc(Nc3nc4c(F)cccc4s3)sc2c1,-45.8% (inactive)
7,CCCCCCCC(=O)OC(CN1CCCCCC1)CN1CCCC1=O (configuration not stated),-0.02% (inactive)
8,O=[N+]([O-])C(=c1ccc2c(c1)N1C3=C(CCCC3)CC3CCCCC31N=2)[N+](=O)[O-] (configuration not stated),99.2% (active)
9,COc1cc2c(cc1O)[C@H](Cc1ccc(Oc3cc(C[C@@H]4NCCc5cc(OC)c(O)cc54)ccc3O)cc1)NCC2,64.4% (active)
10,CCOC(=O)c1c(CC(C)C)csc1/N=C/C1=C(O)CCCC1=O,-5.98% (inactive)
11,CCC(CC)C(=O)Nc1ccc(S(=O)(=O)Nc2nccs2)cc1,-30.3% (inactive)
12,O=S(=O)(c1ccc(F)cc1)N1CC=C(c2ccccc2)CC1,-8.68% (inactive)
13,O=c1cc(CO)oc(C(Nc2cccc(C(F)(F)F)c2)c2ccccn2)c1O (configuration not stated),70% (active)
14,COc1cccc2c(C)c(C(=O)O)[nH]c12,83.1% (active)
15,Cc1cc(C)c(C#N)c(N2CCC(C(N)=O)CC2)n1,6.16% (inactive)
16,Cc1nn(CC(=O)Nc2ccc(C#N)cc2)c(C)c1[N+](=O)[O-],-6.04% (inactive)
17,CCOc1ccc2[nH]c(=O)c(C(c3nnnn3CCOC)N3CCOCC3)cc2c1 (configuration not stated),-4.39% (inactive)
18,COCCOC(=O)c1sc(=S)n(CCOC)c1N,51.1% (active)
19,c1ccc(CSc2nnc(-c3ccco3)n2Cc2ccccc2)cc1,53% (active)
20,Cn1c(SCC(=O)N2CCOCC2)nnc1-c1ccc2ncccc2c1,-9.25% (inactive)
21,CCOC(=O)CN(C)S(=O)(=O)c1ccc(-c2cc(C(=O)OC)sc2C(F)(F)F)cc1,11.3% (inactive)
22,O=C1CC(Sc2ncn[nH]2)C(=O)N1c1ccccc1 (configuration not stated),54.4% (active)
23,CSC1=NCCN1C(=O)Cc1cccc2ccccc12,-0.87% (inactive)
